Assay results published in PubChem BioAssay (NCI).
This is part of a sample that, as a whole, favours compounds with a hit. Of some 83,000 tested, about 20% had one in any assay.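 Activity criterion: percent growth below 10, measured after cells in 96-well plates were exposed to a single compound concentration for 48 hours.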 Calls of active or inactive are those of the source.

Each compound was assayed on PC-3 prostate (assay: NCI-60 one-dose screen, 48 h (100 = growth as untreated, 0 = no growth, -100 = all killed)). Settings: 10 µM unless noted.

Question: How did the growth turn out when `Nc1ncnc2c1ncn2C1OC(COC(c2ccccc2)(c2ccccc2)c2ccccc2)C(O)C1O` (stereo not drawn) was run?
Answer: 88.7% (inactive)

Question: For `O=C(Nc1ccc(-n2cc(-c3ccncc3)c(-c3ccc(O)c(Cl)c3)n2)cc1)c1cc(C(F)(F)F)cc(C(F)(F)F)c1`, which growth is on record?
Answer: 35.8% (inactive)

Question: `CN1C(=O)C2(SCC(C(=O)NCC(=O)OC(C)(C)C)N2C(=O)C2CCCCC2)c2ccccc21` (stereo not drawn) was tested. Which growth did it give?
Answer: 94.6% (inactive)

Question: Which growth does the source give for `CCC1S/C(=N\N=C(/C)c2cc3ccccc3o2)N(c2ccccc2)C1=O` (stereo not drawn) here?
Answer: 81.7% (inactive)

Question: With `CC(C)(C)OC(=O)NCc1cccc(N=C=S)c1` as the compound, how does the growth read?
Answer: 51.2% (inactive)

Question: With `CCOc1ccc(NC(=O)Nc2cc(C(C)C)ccc2C)cc1` as the compound, how does the growth read?
Answer: 69.3% (inactive)

Question: How did the growth turn out when `O=C(NCCNc1nccc(-c2c(-c3cccc(O)c3)nc3sccn23)n1)Nc1cccc(C(F)(F)F)c1` was run?
Answer: 26.7% (inactive)

Question: Which growth does the source give for `C=C1c2c(Cl)ccc(O)c2C(O)=C2C(=O)[C@]3(O)C(O)=C(C(N)=O)C(=O)[C@@H](N(C)C)[C@@H]3[C@@H](O)[C@H]12` here?
Answer: -8.47% (active)

Question: How did the growth turn out when `CCN(CC)CCN1C(=O)c2c(c3c4ccccc4[nH]c3c3[nH]c4ccccc4c23)C1=O` was run?
Answer: 82.5% (inactive)

Question: Which growth does the source give for `O=C1OC(c2ccc(-c3ccccc3)cc2)=C/C1=C/C=C/c1ccccc1` here?
Answer: 105% (inactive)

Question: How did the growth turn out when `O=[N+]([O-])c1ccc(NS(=O)(=O)c2cc(Cl)ccc2Cl)c2ccccc12` was run?
Answer: 54.7% (inactive)

Question: Which growth does the source give for `O=C(NCCNc1nccc(-c2c(-c3cccc(O)c3)nc3sccn23)n1)c1ccccc1` here?
Answer: 68.5% (inactive)

Question: For `NS(=O)(=O)c1ccc(CCN2C(=O)/C(=C\c3ccc(Cl)cc3)C=C2c2ccc(Oc3ccccc3)cc2)cc1`, which growth is on record?
Answer: 38.6% (inactive)

Question: With `Cc1cn([C@]2(CF)O[C@H](CO)C2C)c(=O)[nH]c1=O` (stereo partly drawn) as the compound, how does the growth read?
Answer: 117% (inactive)

Question: For `CC(Cc1cccc(C(F)(F)F)c1)NCCOC(=O)c1ccccc1` (stereo not drawn), which growth is on record?
Answer: 103% (inactive)

Question: For `CCCCN(CCCC)c1ccc(C(=N)c2ccc(N(C)C)cc2)cc1`, which growth is on record?
Answer: -14.7% (active)

Question: With `COC(=O)/C=C/C(=O)c1cc(C)cc(C)c1O` as the compound, how does the growth read?
Answer: 102% (inactive)

Question: Which growth does the source give for `O=C1C(Cl)=C(Nc2ccccc2)C(=O)C(Cl)=C1Nc1ccccc1` here?
Answer: 109% (inactive)

Question: Which growth does the source give for `CC1(C)Cc2c(Br)c(Br)c(Br)c(OCC(O)CN3CCN(c4ccccn4)CC3)c2O1` (stereo not drawn) here?
Answer: 48.5% (inactive)

Question: For `Cc1ccc(-c2cn3cc([N+](=O)[O-])ccc3n2)cc1`, which growth is on record?
Answer: 77.1% (inactive)

Question: With `CCCOC(=O)c1ccc([N+](=O)[O-])o1` as the compound, how does the growth read?
Answer: 91.6% (inactive)

Question: `CCOC(=O)CSc1nnc(-c2cc3c([nH]c4ccccc43)c(-c3cccc(O)c3)n2)n1-c1ccc(C)cc1` was tested. Which growth did it give?
Answer: 15.1% (inactive)

Question: `O=C(NCCNc1nccc(-c2c(-c3cccc(O)c3)nc3sccn23)n1)c1ccc(N2CCOCC2)c(C(F)(F)F)c1` was tested. Which growth did it give?
Answer: 56.6% (inactive)

Question: For `COc1ccc(-c2nn(-c3cccc(Cl)c3)cc2-c2cc(-c3ccc(Br)cc3)[nH]c(=O)c2C#N)cc1`, which growth is on record?
Answer: 86% (inactive)

Question: How did the growth turn out when `Clc1ccc2c(NCCNc3nc(Cl)nc4ccccc34)ccnc2c1` was run?
Answer: -45.7% (active)

Question: Which growth does the source give for `COc1ccc2c(c1)/C(=C/c1c(-c3cc(OC)c(OC)c(OC)c3Br)nc3sccn13)C(=O)N2` here?
Answer: 82.6% (inactive)

Question: For `COc1ccccc1N1CCN(CCCOc2ccc(OCCCN3CCN(c4ccccc4OC)CC3)c(C(=O)c3cc(OC)c(OC)c(OC)c3)c2)CC1`, which growth is on record?
Answer: 95.9% (inactive)

Question: Which growth does the source give for `C=C1C(=O)O[C@H]2[C@H]1CC/C(COC(=O)CCCC(=O)OC/C1=C/CC[C@@]3(C)O[C@H]3[C@H]3OC(=O)C(=C)[C@@H]3CC1)=C\CC[C@@]1(C)O[C@@H]21` here?
Answer: 55.2% (inactive)

Question: For `O=C(Cn1c2ccccc2c2ccncc21)N/N=C/c1cc(O)c(O)c(O)c1`, which growth is on record?
Answer: 102% (inactive)

Question: For `C=C1C(=O)O[C@H]2[C@H]1CC/C(COC(=O)c1ccc(C#N)cc1)=C\CC[C@@]1(C)O[C@@H]21`, which growth is on record?
Answer: 50.6% (inactive)

Question: With `C=CC(C)(O)CCC1C(=C)CCC2C(C)(C)CCCC12C` (stereo not drawn) as the compound, how does the growth read?
Answer: 112% (inactive)

Question: For `O=c1nc(N2CCOCC2)oc2c(-c3cccc4ccccc34)cccc12`, which growth is on record?
Answer: 59.7% (inactive)

Question: For `CC(=O)c1ccc2c(c1)C1C=CCC1[C@H](c1cc3c(cc1Br)OCO3)N2` (stereo partly drawn), which growth is on record?
Answer: 20.9% (inactive)

Question: How did the growth turn out when `COc1cc2c(cc1OC)-c1c(oc3c4c(ccc3c1=O)OC(C)(C)C=C4)CO2` was run?
Answer: 75.1% (inactive)

Question: `NN=C(c1ccc(Cl)cc1)c1ccc(Cl)cc1` was tested. Which growth did it give?
Answer: 101% (inactive)

Question: `CCCCCCCCCCCC(=O)OCCNC(=O)C[n+]1ccccc1` was tested. Which growth did it give?
Answer: 92.5% (inactive)

Question: Which growth does the source give for `CC(C)(C)OC(=O)N1CCN(CCn2cc(C(F)(F)F)c3c(Cl)ncnc32)CC1` here?
Answer: 8.61% (active)

Question: With `Cc1cn(-c2cc(C(=O)Nc3cccc(-n4ccc5c(NC(=O)c6ccccc6)nccc54)c3)cc(C(F)(F)F)c2)cn1` as the compound, how does the growth read?
Answer: 18.5% (inactive)

Question: How did the growth turn out when `Clc1ccc(OCc2nc(-c3ccccc3)n[nH]2)c(Cl)c1` was run?
Answer: 87.3% (inactive)

These compounds were tested on SK-MEL-5 melanoma in the same assay as above. Settings: 10 µM unless noted.

Question: With `Nc1ncnc2c1ncn2C1OC(COC(c2ccccc2)(c2ccccc2)c2ccccc2)C(O)C1O` (stereo not drawn) as the compound, how does the growth read?
Answer: 92.3% (inactive)

Question: How did the growth turn out when `O=C(Nc1ccc(-n2cc(-c3ccncc3)c(-c3ccc(O)c(Cl)c3)n2)cc1)c1cc(C(F)(F)F)cc(C(F)(F)F)c1` was run?
Answer: 60% (inactive)

Question: With `CN1C(=O)C2(SCC(C(=O)NCC(=O)OC(C)(C)C)N2C(=O)C2CCCCC2)c2ccccc21` (stereo not drawn) as the compound, how does the growth read?
Answer: 98.2% (inactive)

Question: Which growth does the source give for `CCC1S/C(=N\N=C(/C)c2cc3ccccc3o2)N(c2ccccc2)C1=O` (stereo not drawn) here?
Answer: 83.9% (inactive)

Question: With `CC(C)(C)OC(=O)NCc1cccc(N=C=S)c1` as the compound, how does the growth read?
Answer: 49.2% (inactive)

Question: How did the growth turn out when `CCOc1ccc(NC(=O)Nc2cc(C(C)C)ccc2C)cc1` was run?
Answer: 124% (inactive)

Question: Which growth does the source give for `O=C(NCCNc1nccc(-c2c(-c3cccc(O)c3)nc3sccn23)n1)Nc1cccc(C(F)(F)F)c1` here?
Answer: 53.5% (inactive)

Question: `C=C1c2c(Cl)ccc(O)c2C(O)=C2C(=O)[C@]3(O)C(O)=C(C(N)=O)C(=O)[C@@H](N(C)C)[C@@H]3[C@@H](O)[C@H]12` was tested. Which growth did it give?
Answer: 20.4% (inactive)

Question: For `CCN(CC)CCN1C(=O)c2c(c3c4ccccc4[nH]c3c3[nH]c4ccccc4c23)C1=O`, which growth is on record?
Answer: 94.3% (inactive)

Question: With `O=C1OC(c2ccc(-c3ccccc3)cc2)=C/C1=C/C=C/c1ccccc1` as the compound, how does the growth read?
Answer: 106% (inactive)

Question: For `O=[N+]([O-])c1ccc(NS(=O)(=O)c2cc(Cl)ccc2Cl)c2ccccc12`, which growth is on record?
Answer: 14% (inactive)

Question: Which growth does the source give for `O=C(NCCNc1nccc(-c2c(-c3cccc(O)c3)nc3sccn23)n1)c1ccccc1` here?
Answer: 40.2% (inactive)

Question: For `NS(=O)(=O)c1ccc(CCN2C(=O)/C(=C\c3ccc(Cl)cc3)C=C2c2ccc(Oc3ccccc3)cc2)cc1`, which growth is on record?
Answer: 77.4% (inactive)

Question: `Cc1cn([C@]2(CF)O[C@H](CO)C2C)c(=O)[nH]c1=O` (stereo partly drawn) was tested. Which growth did it give?
Answer: 89.4% (inactive)

Question: For `CC(Cc1cccc(C(F)(F)F)c1)NCCOC(=O)c1ccccc1` (stereo not drawn), which growth is on record?
Answer: 89.5% (inactive)

Question: With `CCCCN(CCCC)c1ccc(C(=N)c2ccc(N(C)C)cc2)cc1` as the compound, how does the growth read?
Answer: -99.8% (active)

Question: How did the growth turn out when `COC(=O)/C=C/C(=O)c1cc(C)cc(C)c1O` was run?
Answer: 104% (inactive)

Question: Which growth does the source give for `O=C1C(Cl)=C(Nc2ccccc2)C(=O)C(Cl)=C1Nc1ccccc1` here?
Answer: 112% (inactive)

Question: With `CC1(C)Cc2c(Br)c(Br)c(Br)c(OCC(O)CN3CCN(c4ccccn4)CC3)c2O1` (stereo not drawn) as the compound, how does the growth read?
Answer: 63.5% (inactive)

Question: With `Cc1ccc(-c2cn3cc([N+](=O)[O-])ccc3n2)cc1` as the compound, how does the growth read?
Answer: 58.9% (inactive)

Question: For `CCCOC(=O)c1ccc([N+](=O)[O-])o1`, which growth is on record?
Answer: 116% (inactive)

Question: Which growth does the source give for `CCOC(=O)CSc1nnc(-c2cc3c([nH]c4ccccc43)c(-c3cccc(O)c3)n2)n1-c1ccc(C)cc1` here?
Answer: 94.1% (inactive)

Question: Which growth does the source give for `O=C(NCCNc1nccc(-c2c(-c3cccc(O)c3)nc3sccn23)n1)c1ccc(N2CCOCC2)c(C(F)(F)F)c1` here?
Answer: 40% (inactive)

Question: `COc1ccc(-c2nn(-c3cccc(Cl)c3)cc2-c2cc(-c3ccc(Br)cc3)[nH]c(=O)c2C#N)cc1` was tested. Which growth did it give?
Answer: 91% (inactive)

Question: `Clc1ccc2c(NCCNc3nc(Cl)nc4ccccc34)ccnc2c1` was tested. Which growth did it give?
Answer: -99.2% (active)

Question: With `COc1ccc2c(c1)/C(=C/c1c(-c3cc(OC)c(OC)c(OC)c3Br)nc3sccn13)C(=O)N2` as the compound, how does the growth read?
Answer: 83.1% (inactive)

Question: Which growth does the source give for `COc1ccccc1N1CCN(CCCOc2ccc(OCCCN3CCN(c4ccccc4OC)CC3)c(C(=O)c3cc(OC)c(OC)c(OC)c3)c2)CC1` here?
Answer: 87.6% (inactive)

Question: `C=C1C(=O)O[C@H]2[C@H]1CC/C(COC(=O)CCCC(=O)OC/C1=C/CC[C@@]3(C)O[C@H]3[C@H]3OC(=O)C(=C)[C@@H]3CC1)=C\CC[C@@]1(C)O[C@@H]21` was tested. Which growth did it give?
Answer: 33.4% (inactive)

Question: How did the growth turn out when `O=C(Cn1c2ccccc2c2ccncc21)N/N=C/c1cc(O)c(O)c(O)c1` was run?
Answer: 101% (inactive)

Question: How did the growth turn out when `C=C1C(=O)O[C@H]2[C@H]1CC/C(COC(=O)c1ccc(C#N)cc1)=C\CC[C@@]1(C)O[C@@H]21` was run?
Answer: 42.9% (inactive)

Question: With `C=CC(C)(O)CCC1C(=C)CCC2C(C)(C)CCCC12C` (stereo not drawn) as the compound, how does the growth read?
Answer: 107% (inactive)

Question: Which growth does the source give for `O=c1nc(N2CCOCC2)oc2c(-c3cccc4ccccc34)cccc12` here?
Answer: 79.2% (inactive)

Question: With `CC(=O)c1ccc2c(c1)C1C=CCC1[C@H](c1cc3c(cc1Br)OCO3)N2` (stereo partly drawn) as the compound, how does the growth read?
Answer: 9.13% (active)

Question: `COc1cc2c(cc1OC)-c1c(oc3c4c(ccc3c1=O)OC(C)(C)C=C4)CO2` was tested. Which growth did it give?
Answer: 23.8% (inactive)

Question: With `NN=C(c1ccc(Cl)cc1)c1ccc(Cl)cc1` as the compound, how does the growth read?
Answer: 107% (inactive)

Question: `CCCCCCCCCCCC(=O)OCCNC(=O)C[n+]1ccccc1` was tested. Which growth did it give?
Answer: 100% (inactive)

Question: Which growth does the source give for `CC(C)(C)OC(=O)N1CCN(CCn2cc(C(F)(F)F)c3c(Cl)ncnc32)CC1` here?
Answer: 80% (inactive)

Question: With `Cc1cn(-c2cc(C(=O)Nc3cccc(-n4ccc5c(NC(=O)c6ccccc6)nccc54)c3)cc(C(F)(F)F)c2)cn1` as the compound, how does the growth read?
Answer: -54.5% (active)

Question: `Clc1ccc(OCc2nc(-c3ccccc3)n[nH]2)c(Cl)c1` was tested. Which growth did it give?
Answer: 100% (inactive)
